Laboratory results reported in PubChem BioAssay AID624288 (National Center for Advancing Translational Sciences (NCATS), 2012).
In all, about 340,000 compounds went through this assay and about 1,400 (0.41%) were called active. Another 4% or so got no clear call; they are omitted. The sample holds actives, similar compounds and a random draw of the others, so the mix is not that of the screen. The call rests on the fitted dose curve; cell line not stated here.

Assay: qHTS for Antagonists of gsp, the Etiologic Mutation Responsible for Fibrous Dysplasia/McCune-Albright Syndrome: qHTS; further: nearly all actives have a fitted effect of over 65% in size
Conditions: gsp-mutant cells, cAMP HTRF, 30 min; series mostly up to 76.9 µM; activity change, negative = inhibition: at the top concentration
Source text: McCune-Albright syndrome (MAS) is a rare disease caused by somatic mutations in Gsgsp), a widely expressed protein central in signal transduction from G-coupled protein receptors (GPCRs). The disease symptoms are diverse, owing to the fact that the patients are mosaics with varying degrees of tissue involvement. Greater than 90% of the mutations in Gs in MAS occur at the R201 position and are equally divided between R201H and R201C. The R201 residue is central in the intrinsic GTPase activity of Gs and the H and C mutations lead to loss of, or impairment of, the GTPase activity. The intrinsic GTPase activity is necessary to terminate the interaction between Gs and adenylate cyclase, and to terminate the cAMP-mediated signaling of the given GPCR pathway. Thus, these activating mutations lead to ligand-independent activation of GPCR pathways. The tissue phenotype is determined by the role of Gs in the function of a given cell, and excess Gs/cAMP signaling in that cell. For example, pituitary somatotrophs overproduce growth hormone in a growth hormone releasing hormone-independent fashion, and gigantism/acromegaly ensues. Skeletal stem cells in the bone marrow behave as if they are under constant parathyroid hormone stimulation and fail to differentiate into osteoblasts and osteocytes, and proliferate as immature osteogenic cells and lead to the marrow fibrosis of fibrous dysplasia of bone. The goal of this project is to identify molecules with inhibitory activity at gsp mutations that will not only allow for in-depth study of the underlying molecular and cellular pathophysiology, but also serve as compounds from which drugs to treat FD/MAS can be developed NIH Chemical Genomics Center [NCGC] NIH Molecular Libraries Probe Centers Network [MLPCN] MLPCN Grant: IRP-FT-DE-2011-01 Assay Submitter (PI): Michael Collins, NIDCR
1.#Seed 2000 cells/well in 6 ul DMEM 10% FBS, 1% Pen/Strep, 0.5 mg/ml G418 2.#Incubate 16-24 hr at 37C, 5% CO2, 95% humidity 3.#Aspirate leaving 1 ul residual volume 4.#Dispense 5 ul/well DPBS + 1 mM CaCl2, 0.5 mM MgCl2, 0.05% BSA, 0.005% Tween 20 5.#Aspirate leaving 2 ul residual volume 6.#Dispense 23 nl/well compounds in DMSO 7.#Dispense 1 ul/well 300 uM Ro-20174 in DMEM 10% FBS 8.#Incubate 30 min at 37C, 5% CO2, 95% humidity 9.#Dispense 1.5 ul/well HTRF reagent: cAMP-d2 in lysis buffer 10.#Dispense 1.5 ul/well HTRF reagent: anti-cAMP antibody-K in lysis buffer 11.#Incubate 30 min at room temperature 12.#Detect HTRF signal using EnVision plate reader
On the % scale 0 is the no-effect control and ±100 the full control effect; potency means the concentration at half of the fitted maximal effect.

| Compound | activity change, negative = inhibition | Potency |
| --- | --- | --- |
| O=C(O)C(CCc1ccccn1)c1ccccc1 (stereo not drawn) | 1.38% (inactive) |  |
| CCN1CCN(C(=O)c2ccc(CN(c3ccc(C)c(C)c3)S(C)(=O)=O)cc2)CC1 | -1.35% (inactive) |  |
| CS(=O)(=O)c1ccc2nc(NC(=O)c3ccc(Cl)nc3)sc2c1 |  | 31.6 µM (active) |
| COc1ccccc1CNC(=O)CCn1c(=O)sc2ccccc21 | 6.93% (inactive) |  |
| Cc1c[n+]([O-])ccc1[N+](=O)[O-] | -4.07% (inactive) |  |
| O=C(NN=Cc1ccc([N+](=O)[O-])cc1)C1CC1 | 5.89% (inactive) |  |
| O=C(Nc1cccc(S(=O)(=O)Nc2ccc(Cl)cc2)c1)c1ccc2c(c1)OCCO2 |  | 35.5 µM (active) |
| Cc1ccc(/C=C2\SC(=S)N(CCC(=O)Nc3ccc(O)cc3)C2=O)cc1 | 4.75% (inactive) |  |
| NC(CSC1(c2ccccc2)c2ccccc2-c2ccccc21)C(=O)O (stereo not drawn) | -7.06% (inactive) |  |
| CC(C)Cc1nnc(N)s1 | 5.9% (inactive) |  |
| CC(C)c1c(C(=O)N/N=C/c2ccc(-c3ccccc3)cc2)nnn1-c1nonc1N | 0.139% (inactive) |  |
| Oc1cccc(C2c3[nH]c4ccccc4c3CCN2Cc2cnn(-c3ccccc3)c2)c1 (stereo not drawn) | -2.03% (inactive) |  |
| COc1cc(/C=N/NC(=O)c2ccc(N3CCCC3=O)cc2)ccc1O | -3.68% (inactive) |  |
| Cc1ccc(C)c(S(=O)(=O)N2CCN(CC(=O)Nc3ccc([N+](=O)[O-])cc3)CC2)c1 | -14.1% (inactive) |  |
| Cc1ccc(CS(=O)(=O)c2ncc(Cl)c(C(=O)Nc3nnc(C)s3)n2)cc1 |  | 31.6 µM (active) |
| CC(=O)OCC1(O)CC23CCC4c5ccoc5CCC4(C)C2CCC1C3 (stereo not drawn) | -6.12% (inactive) |  |
| CCCCN1CC(COCc2ccccc2)OCCS1(=O)=O (stereo not drawn) | 12.5% (inactive) |  |
| CN(CC(=O)O)S(=O)(=O)c1ccc2oc3ccccc3c2c1 | -8.22% (inactive) |  |
| COc1ccc(C2c3[nH]c4ccccc4c3CCN2CCCn2cccn2)cc1C (stereo not drawn) | 15% (inactive) |  |
| Nc1nonc1-n1nnc(C(=O)N/N=C/C2CCCCC2)c1-c1ccccc1 | 12.5% (inactive) |  |
| O=[N+]([O-])c1cc(Cl)cc(/C=N/NC(=S)Nc2cc(S(=O)(=O)N3CCOCC3)ccc2Cl)c1O |  | 50.1 µM (active) |
| CC(=O)Oc1ccc2c(c1)C(=O)c1ccccc1C2=O | -0.802% (inactive) |  |
| CCCc1cc(=O)n2[nH]c(C)c(-c3ccc(Cl)cc3)c2n1 | -9.55% (inactive) |  |

| Compound | activity change, negative = inhibition | Potency |
| --- | --- | --- |
| CCC(=C/c1sc2ccc3ccccc3c2[n+]1C)/C=C1\Sc2ccc3ccccc3c2N1C |  | 35.5 µM (active) |
| C[C@H](O)[C@@H]1C(=O)N2CCc3ccc(N4CCOCC4)cc3[C@@H]2C[C@@H]1N(C)C(=O)C(C)(C)C | 1.14% (inactive) |  |
| COc1cccc(C2c3[nH]c4ccccc4c3CCN2Cc2cccc(C)n2)c1 (stereo not drawn) |  | 39.8 µM (active) |
| O=C(c1cccc(F)c1)N1CCN(c2ccc([N+](=O)[O-])c(N3CCCCC3)c2)CC1 | -11.9% (inactive) |  |
| NC(=O)C1(Nc2ccc([N+](=O)[O-])cc2)CCCC1 | 7.87% (inactive) |  |
| Fc1ccc2[nH]c3c(N4CCSCC4)ncnc3c2c1 |  | 28.2 µM (active) |
| O=C(NCc1ccccc1)c1cccc(NC(=O)C2CCCCC2)c1 | -0.777% (inactive) |  |
| CC(NC(=O)CCC(=O)N1CCN(S(=O)(=O)c2ccc(Cl)cc2)CC1)c1ccccc1 (stereo not drawn) | -17.9% (inactive) |  |
| CSc1ncnc2c1ncn2CC(=O)C1CCC2C3CCC4=CC(=O)CCC4(C)C3CCC12C (stereo not drawn) |  | 31.6 µM (active) |
| O=C1OC(Oc2ccc(Br)cc2)(c2ccccc2)c2ccccc21 (stereo not drawn) | -18% (inactive) |  |
| CC(=O)OC1CCC2(C)C(=CCC3C4CC(=O)N(O)C(=O)C4(C)CCC32)C1 (stereo not drawn) | -7.34% (inactive) |  |
| Cc1nn2cc(-c3ccc(Cl)cc3)cnc2c1Br |  | 8.91 µM (active) |
| N#CC1(Nc2ccc(-c3ccc(Cl)cc3)cc2)CCCC1 | 2.59% (inactive) |  |
| CCOC(=O)[C@H]1[C@H]2COc3ccc(Br)cc3[C@@H]2N2C(=O)CN(C)C(=O)[C@@]12C | 0.52% (inactive) |  |
| COC(=O)C1CC2=C(CC(C)(C)CC2=O)N(c2ccccc2)C1=O (stereo not drawn) | 9.37% (inactive) |  |
| CC(C)=CCc1ccc(O)c(=O)cc1C(C)C | 9.99% (inactive) |  |
| COc1cccc(C(=O)Nc2nc3ccc(S(C)(=O)=O)cc3s2)c1 | 1.97% (inactive) |  |
| CC(Nc1ccc([N+](=O)[O-])cc1[N+](=O)[O-])c1ccccc1 (stereo not drawn) | 0.305% (inactive) |  |
| Cc1ccc(C)c(OCCC(=O)Nc2cccc(S(=O)(=O)N3CCCC3)c2)c1 | -6.41% (inactive) |  |
| CCC(=O)Oc1cccc(C(=O)Nc2ccc(-c3nnc(-c4ccco4)o3)cc2)c1 |  | 28.2 µM (active) |
| COc1ccc(-n2cnc3cc(NCc4ccco4)ccc32)cc1 | -16% (inactive) |  |
| COc1ccc(/C=C2/CCCc3ccccc3C2=O)cc1 | 7.77% (inactive) |  |
| CC(=NNC(=S)N1CCCCCC1)c1ccccn1 | -9.14% (inactive) |  |

| Compound | activity change, negative = inhibition | Potency |
| --- | --- | --- |
| COC1C(CO)OC(n2cnc3c(=S)nc(N)[nH]c32)C1O (stereo not drawn) | -0.246% (inactive) |  |
| FC(F)(F)c1ccc(-c2cccc3c2C2CC3CCN2Cc2ccccc2)cc1 (stereo not drawn) | -6.66% (inactive) |  |
| Cc1cn(C2CC(O)C(CO)O2)c(=O)n(CCCc2ccccc2)c1=O (stereo not drawn) | -4.28% (inactive) |  |
| O=C(c1cccnc1)N(Cc1ccccc1)C(=O)c1cccnc1 | 5.46% (inactive) |  |
| O=C(Nc1cccc(Br)c1)c1ccc2snnc2c1 | -23.6% (inactive) |  |
| COC(=O)Cc1nc2c(N)nc(N)nc2[nH]c1=O | -0.61% (inactive) |  |
| O=C(Nc1nnc(S(=O)(=O)N2CCOCC2)s1)c1cccc(Br)c1 |  | 44.7 µM (active) |
| COC(C[C@@H](O)C[C@@H](O)[C@H](C)OCc1ccccc1)OC | 7.67% (inactive) |  |
| Cn1c2ccccc2c(=O)c2c(=O)n(Cc3ccco3)c(COc3ccccc3)nc21 | -3.84% (inactive) |  |
| Cc1cccc(N=Nc2c(C)[nH]n(-c3ccccc3)c2=O)c1 | -12.1% (inactive) |  |
| O=C1NC(=O)C(CCc2ccccc2)(c2ccccc2)N1 (stereo not drawn) | 11.4% (inactive) |  |
| CCc1ccc(C(=O)NNC(=O)C2CCN(c3ncnc4sc(C)c(C)c34)CC2)cc1 | -20% (inactive) |  |
| Cc1cc(NC(=O)c2cc3ccccc3o2)no1 | -6.53% (inactive) |  |
| O=C(NCCc1csc(-c2ccccc2)n1)c1ccccc1F | -20.8% (inactive) |  |
| Cc1cc2ccccn2c1C(=O)c1cccc(S(=O)(=O)N2CCOCC2)c1 |  | 31.6 µM (active) |
| CCCN(CC(=O)Nc1ccccc1C)C(=O)c1ccc(OCC(=O)N2CCOCC2)c(OCC)c1 | -2.96% (inactive) |  |
| O=C1C[C@@H]2c3c(cccc3CN1Cc1ccccc1)C[C@@H](O)[C@H]2O | 10.4% (inactive) |  |
| COc1ccc(CNCCCn2cnc3c(OCc4ccccc4)ncnc32)cc1 | 3.58% (inactive) |  |
| CCOC(=O)N1CCN(C(=O)CN(c2ccc(C)c(C)c2)S(=O)(=O)c2ccccc2)CC1 | -27.4% (inactive) |  |
| Cc1ccc(OCCNC(=O)c2cccc(S(=O)(=O)N3CCN(Cc4ccccc4)CC3)c2)cc1 | -9.83% (inactive) |  |
| COc1cc(C(=O)N2CCN(S(=O)(=O)c3ccc(C(C)C)cc3)CC2)ccc1OCC(=O)N1CCOCC1 | -14.8% (inactive) |  |
| O=[N+]([O-])c1cc([N+](=O)[O-])c(Oc2cc(F)cc(F)c2F)cc1NN1CCCCC1 |  | 11.2 µM (active) |
